Bioassay records as filed in PubChem BioAssay.
DT40 TDP1 no CPT = qHTS for Inhibitors of human tyrosyl-DNA phosphodiesterase 1 (TDP1): qHTS in cells in absence of CPT | hit rate 15% among 420,000 | DT40 Tdp1-/- hTDP1 cells, no CPT, ATP luminescence, 48 h | Potency, µM (highest dose often 46.2 µM), inactives show at the top dose activity change, negative = growth inhibition, most hits filed as inhibitors; note: % is set by controls: 0 for no effect and ±100 for the full control effect; nearly all actives have a fitted effect of over 55% in size
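Camptothecin absent (DMSO only). Human TDP1-complemented DT40 knockout cells, 400 cells/well, 37 °C for minimum 48 hr; ATP measured via CellTiter-Glo, 30 min dark incubation, luminescence.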
ClpP mod = qHTS Assay for Activators of ClpP; purified B. subtilis ClpP, FRET peptide cleavage, 20 min; Potency, µM (series often up to 57.5 µM), without a hit: at the top dose activity change, negative = active; hit rate 1.9% among 340,000; active = well fitted falling curve with a large enough effect; inconclusive = small, poorly fitted or top-dose-only effect; inactive = no such curve, though single readings can be large or run the other way; note: the source files actives as falling curves though it sought activators and does not explain the sign; nearly all actives have a fitted effect of over 65% in size
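Buffer: 100 mM Tris/HCl pH8, 100 mM KCl, 0.05% low protease BSA, 2.5% glycerol, 0.01% Tween-20. ClpP 10 microg/mL final; 20 min RT; delta FRET normalized to ADEP and DMSO controls.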
TDP1 block = inhibitors of human tyrosyl-DNA phosphodiesterase TDP1; Q9NUW8; recombinant TDP1, AlphaScreen DNA substrate cleavage; Potency, µM (doses to about 130 µM), inactives show top-dose activity change, negative = inhibition, hits mostly inhibitors; hit rate 0.28% among 350,000; note: % is set by controls: 0 for no effect and ±100 for the full control effect; nearly all actives have a fitted effect of over 40% in size
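Enzyme-compound mixtures sat 15 min at room temperature, followed by a 5 min reaction with 15 nM final substrate and 10 min with AlphaScreen beads. Recombinant human Tdp1 was used at 1 nM final.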
DT40 TDP1 CPT = growth inhibition of DT40 Tdp1-/-;hTDP1 cells with camptothecin (screen for TDP1 inhibitors); Potency, µM (highest dose often 46.2 µM), for inactives: at the highest dose activity change, negative = growth inhibition, actives largely listed as inhibitors; chicken DT40 Tdp1-/-;hTDP1 cells + 20 nM CPT, ATP luminescence, 48 h; AID 686979; hit rate 12% among 420,000; note: % is set by controls: 0 for no effect and ±100 for the full control effect; nearly all actives have a fitted effect of over 55% in size
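Cell growth measured by CellTiter-Glo luminescence after a minimum 48 h, 37 C compound exposure with 20 nM CPT in Tdp1-knockout DT40 cells stably expressing hTDP1, seeded 400/well; qHTS titration format.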
An asterisk follows results filed as active; ? = inconclusive; . = not tested or not shown; [ ] = remark or other dose. Sampled rows, rich in hits. Any-hit rate of the full collection: about 17%. Unless noted, calls come from the whole dose curve; as a rule, active = well fitted curve in the direction sought with a large enough effect; inconclusive = small, poorly fitted or top-dose-only effect, or another doubt; inactive = no such curve, though single readings can be large; an effect the other way counts as inactive or inconclusive. Potency is the fitted concentration of half-maximal effect.

SMILES	DT40 TDP1 no CPT	ClpP mod	TDP1 block	DT40 TDP1 CPT
Cn1c(=O)c2c(-c3ccccc3)n(-c3ccccc3N)cc2n(C)c1=O	?	4%	.	?
CCOc1ccccc1NS(=O)(=O)c1cnc(N)nc1	-18%	2%	0%	3%
Cn1cnc(S(=O)(=O)N2CCN(c3cccc(C(F)(F)F)c3)CC2)c1	2%	-1%	8%	1%
Fc1ccc2c(c1)C(c1ccc(N3CCOCC3)cc1)=NNC(c1cccs1)=N2	23µM*	0%	8%	?
O=C(O)CCc1nn2c3ccccc3n(CC(=O)c3ccccc3)c2nc1=O	1%	32µM*	7%	-14%
COc1ccc(NC(=O)c2sc3nc4c(cc3c2N)CN(C(C)C)CC4)c(OC)c1	?	-9%	7%	23µM*
O=C(/C=C/c1c[nH]c2ccccc12)c1cccc2ccccc12	12µM*	-3%	2%	16µM*
C=CC[n+]1c(-c2ccc(C)cc2)csc1Nc1ccc(NC(C)=O)cc1	?	-2%	10%	?
COc1ccccc1NC(=O)Cn1c(=O)n(Cc2ccco2)c(=O)c2oc3ccccc3c21	15µM*	32µM*	-5%	?
CCOC(=O)C1=C(CNCc2ccc(Cl)cc2)NC(=O)NC1c1ccccc1 (stereo not given)	?	-1%	6%	-7%
CC(/C=C/c1ccco1)=N/NC(=O)OC(C)(C)C	15µM*	1%	5%	?
CCOC(=O)N1CN(C(=O)OCC)CN(C(=O)OCC)C1	-1%	-1%	5%	10%
O=C1/C(=C\c2cccc(O)c2O)SC(=S)N1Cc1ccccc1	23µM*	.	.	?
O=C(CCc1ccccc1)NCc1nc2cccnc2n1Cc1ccc(F)cc1	?	-2%	5%	-24%
COc1ccccc1CNc1ncnc2ccc(-c3cccnc3)cc12	21µM*	.	16%[56.1 µM]	?
COc1ccc(-c2cc(C)no2)cc1S(=O)(=O)NC1CCC(C)CC1 (stereo not given)	?	-3%	5%	?
O=C(COc1ccccc1F)Nc1ccc(S(=O)(=O)N2CCCC2)cc1	-23%	2%	1%	?
O=C(NCCc1ccccc1)C1CCC(Cn2c(=O)c3ccccc3n(Cc3cccc(F)c3)c2=O)CC1 (stereo not given)	?	3%	3%	?
O=C1CC(c2c(Cl)cccc2Cl)c2c(ccc3ccccc23)N1 (stereo not given)	26µM*	-8%	0%[12.3 µM]	?
COc1ccc(-c2nc(CSCC(=O)N3CCN(c4cccc(C)c4C)CC3)c(C)o2)cc1OC	23µM*	-23%	5%	18µM*
CCC1=C2CC[C@H]3C(=O)N(CC)C(=O)[C@H]3[C@H]2[C@@]2(Cc3ccccc3)C(=O)N(CCOC)C(=O)N2C1=O	.	.	4%	.
Cc1ccc(C(=O)NCCc2cc3ccc(C)c(C)c3[nH]c2=O)cc1[N+](=O)[O-]	?	-3%	1%	10µM*
Cc1occc1C(=O)/C(C#N)=C/c1ccc(O)c(Br)c1	-6%	.	-6%[0.0935 µM]	3%
C=CCN(c1ccccc1)S(=O)(=O)c1cccc(C(=O)Nc2ccncc2)c1	21µM*	-43%	.	23µM*
COc1ccc(C(C)=O)cc1CSc1nc2ccccc2c(=O)n1-c1ccccc1	?	1%	0%	?
SMILES	DT40 TDP1 no CPT	ClpP mod	TDP1 block	DT40 TDP1 CPT
c1coc(-c2nc(-c3ccco3)c(-c3ccco3)nc2-c2ccco2)c1	?	?	3.2µM*	?
O=C(O)COc1ccc2c3c(c(=O)oc2c1)CCCC3	-4%	.	-11%	28%
O=C(Nc1ccc(S(=O)(=O)N2CCOCC2)cc1)c1ccc(Cl)cc1	21µM*	-3%	.	21µM*
CCN(CC(=O)Nc1ccccc1C(F)(F)F)C(=O)Cc1cccs1	-15%	1%	1%	2%
O=C(Cn1cccc1C(=O)c1ccccc1)NCCCN1CCOCC1	-16%	1%	7%	-25%
CC[C@]12c3[nH]c4cc(-c5ccco5)ccc4c3CCN1C(=O)[C@@H](CC(=O)NCc1cccc(C(F)(F)F)c1)C[C@@H]2C(=O)N1CCN(C(=O)c2ccco2)CC1	8.2µM*	-5%	2%[56.1 µM]	8.2µM*
COCc1cc(C)[nH]c(=O)c1C#N	-4%	2.8µM*	6%	-4%
COc1ccc(-c2nc3cccc(C)n3c2Nc2ccc(C)cc2)cc1	13µM*	4%	7%	20µM*
Cc1ccc(NC2=C(c3ccc(C(F)(F)F)cc3)C(=O)c3ccccc32)cc1C	?	-16%	4%[12.3 µM]	21µM*
Cc1cc(Cl)c2oc(C(=O)N(C)Cc3nccn3C)c(C)c2c1	7.3µM*	0%	.	16µM*
Cc1ccc(C2C3=C(CC(C)(C)CC3=O)NC3=C2C(=O)c2ccccc23)cc1 (stereo not given)	18µM*	9%	0%	21µM*
CC(C)[C@@H](CC(=O)N[C@@H]1CCCC[C@H]1C(=O)N[C@H](CC(=O)N[C@@H](CCC(=O)O)CC(=O)O)Cc1c[nH]c2ccccc12)NC(=O)C[C@H](Cc1ccccc1)NC(=O)[C@@H]1CCCC[C@H]1N	.	.	6%	.
CC(=O)c1cccc(S(=O)(=O)N(Cc2cc3cc4c(cc3[nH]c2=O)OCCO4)CC2CCCO2)c1 (stereo not given)	?	-7%	0%	?
CC(C)CN1CCC(=O)N(C(CSc2ccc(Br)cc2)Cc2ccccc2)CC1 (stereo not given)	.	.	-3%	.
CCOc1ccc(CN(C)C(=O)CNC(=O)Cc2cccc3ccccc23)cc1	23µM*	.	11%	?
CCc1cc2c(CN3CCN(Cc4ccccc4)CC3)cc(=O)oc2cc1O	18µM*	.	.	16µM*
O=C(NCc1ccccc1)C(c1cccnc1)N(C(=O)c1csnn1)c1ccccc1 (stereo not given)	-3%	.	9%	1%
COc1ccccc1NC(=O)Nc1ccnn1C1CCN(C(=O)C2CCOC2)CC1 (stereo not given)	-5%	-1%	.	-2%
Cc1ccc(NC(=O)N(CCC(=O)O)Cc2ccccc2)cc1	-13%	.	3%	-15%
CCOc1ccc(C(CC(=O)O)N2Cc3ccccc3C2=O)cc1OC (stereo not given)	5%	-1%	0%	1%
